HP1b chromo inh: HP1-beta chromodomain-methylated histone interaction inhibition; AID 540317; Potency, µM (series often up to 114 µM), hits mostly inhibitors; 390,000 compounds, 0.56% hits; P83916; AlphaScreen HP1-beta / biotin-H3K9me3 peptide binding; further: nearly all actives have a fitted effect of over 70% in size
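Compound inhibition of the preformed complex between 50 nM HP1-beta and 50 nM biotinylated H3K9me3 peptide was read by AlphaScreen. Buffer was PBS pH 7.4 with 0.01% Tween-20. Incubations ran 30 min at room temperature, with 10 ug/mL donor/acceptor beads.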
JMJD2A Tudor inh: blocks the human JMJD2A Tudor domain; O75164; 390,000 compounds, 4.4% hits; Potency, µM (top dose mostly 114 µM), hits mostly inhibitors; AlphaScreen JMJD2A-Tudor / H3K4me3 peptide binding; further: nearly all actives have a fitted effect of over 50% in size
PLK1 PBD block: PLK1 (human) polo-box domain binding inhibition. Potency, µM, hits mostly inhibitors. 360,000 compounds, 2.8% hits. P53350. Plk1 PBD binding of FITC phosphopeptide, fluorescence polarization; further: series mostly up to about 57 µM; nearly all actives have a fitted effect of over 65% in size
BAZ2B inh: blocks human BAZ2B. Q9UIF8. AlphaScreen BAZ2B-H3K14Ac peptide displacement. Potency, µM (titrated, usually from 114 µM), actives largely listed as inhibitors. 360,000 compounds, 4.4% hits. AID 504333; further: nearly all actives have a fitted effect of over 60% in size
Target sequence (Q9UIF8 whole entry, looked up): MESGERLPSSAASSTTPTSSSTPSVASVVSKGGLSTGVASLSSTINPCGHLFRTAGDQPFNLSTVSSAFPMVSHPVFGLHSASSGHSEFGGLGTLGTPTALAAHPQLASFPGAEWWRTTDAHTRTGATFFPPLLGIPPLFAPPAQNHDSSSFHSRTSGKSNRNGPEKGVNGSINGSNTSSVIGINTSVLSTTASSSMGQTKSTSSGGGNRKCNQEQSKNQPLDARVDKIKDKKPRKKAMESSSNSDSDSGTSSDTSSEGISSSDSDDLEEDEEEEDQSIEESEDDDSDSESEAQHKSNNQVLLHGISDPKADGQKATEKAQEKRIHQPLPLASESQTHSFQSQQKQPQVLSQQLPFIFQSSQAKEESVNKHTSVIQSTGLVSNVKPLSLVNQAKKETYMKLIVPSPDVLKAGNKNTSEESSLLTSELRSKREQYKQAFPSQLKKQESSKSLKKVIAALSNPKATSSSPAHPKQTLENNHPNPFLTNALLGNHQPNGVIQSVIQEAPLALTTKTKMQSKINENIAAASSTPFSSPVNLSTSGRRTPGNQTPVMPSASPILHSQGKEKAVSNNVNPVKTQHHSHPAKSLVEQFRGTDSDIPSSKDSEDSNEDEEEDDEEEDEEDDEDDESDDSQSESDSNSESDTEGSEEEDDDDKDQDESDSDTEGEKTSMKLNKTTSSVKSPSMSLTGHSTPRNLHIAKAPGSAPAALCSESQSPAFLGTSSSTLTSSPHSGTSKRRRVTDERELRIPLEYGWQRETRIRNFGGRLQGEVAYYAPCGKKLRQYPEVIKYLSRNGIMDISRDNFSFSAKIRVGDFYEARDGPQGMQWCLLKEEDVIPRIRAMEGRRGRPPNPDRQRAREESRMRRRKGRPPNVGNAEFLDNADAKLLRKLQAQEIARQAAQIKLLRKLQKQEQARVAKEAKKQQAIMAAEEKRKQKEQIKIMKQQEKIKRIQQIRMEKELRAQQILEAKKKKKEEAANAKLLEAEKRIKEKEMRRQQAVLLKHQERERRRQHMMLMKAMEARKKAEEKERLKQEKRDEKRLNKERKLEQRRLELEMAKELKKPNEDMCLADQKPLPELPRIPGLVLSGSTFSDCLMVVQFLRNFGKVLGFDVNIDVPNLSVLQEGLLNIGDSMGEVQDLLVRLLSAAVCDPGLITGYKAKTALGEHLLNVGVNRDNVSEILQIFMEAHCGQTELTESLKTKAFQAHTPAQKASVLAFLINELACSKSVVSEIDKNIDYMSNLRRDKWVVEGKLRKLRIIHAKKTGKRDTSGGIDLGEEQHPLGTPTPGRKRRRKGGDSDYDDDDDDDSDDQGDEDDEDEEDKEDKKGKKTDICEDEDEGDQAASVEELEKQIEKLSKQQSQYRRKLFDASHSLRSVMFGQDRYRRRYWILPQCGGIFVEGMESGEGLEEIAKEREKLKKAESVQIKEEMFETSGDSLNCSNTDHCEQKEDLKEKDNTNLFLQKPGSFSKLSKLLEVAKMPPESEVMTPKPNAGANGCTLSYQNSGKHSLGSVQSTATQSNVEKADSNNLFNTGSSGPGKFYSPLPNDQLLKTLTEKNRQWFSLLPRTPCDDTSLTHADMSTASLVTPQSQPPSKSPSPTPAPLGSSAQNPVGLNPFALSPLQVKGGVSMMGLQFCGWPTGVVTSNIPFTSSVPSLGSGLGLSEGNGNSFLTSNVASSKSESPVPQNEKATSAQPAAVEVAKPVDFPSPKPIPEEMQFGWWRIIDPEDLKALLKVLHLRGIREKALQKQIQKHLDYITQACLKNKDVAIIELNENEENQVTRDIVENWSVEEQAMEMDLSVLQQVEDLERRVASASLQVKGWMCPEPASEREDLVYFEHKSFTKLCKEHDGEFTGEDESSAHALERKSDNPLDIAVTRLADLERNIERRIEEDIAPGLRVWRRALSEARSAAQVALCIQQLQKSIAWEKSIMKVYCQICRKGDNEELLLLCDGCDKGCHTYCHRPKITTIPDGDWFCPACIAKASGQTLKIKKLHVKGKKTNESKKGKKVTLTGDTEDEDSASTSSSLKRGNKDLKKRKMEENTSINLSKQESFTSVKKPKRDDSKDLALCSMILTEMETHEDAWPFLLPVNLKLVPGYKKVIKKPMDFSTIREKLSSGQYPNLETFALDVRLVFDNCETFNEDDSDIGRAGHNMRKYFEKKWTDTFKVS
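Inhibition is scored as reduced AlphaScreen emission. The BAZ2B/b-H3(5-23)K14Ac complex (50 nM each) in PBS pH 7.4, 0.01% Tween-20 meets compound (up to 110 uM) for 30 min at RT before bead addition.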
Sfp inh: Sfp phosphopantetheinyl transferase inhibition. 310,000 compounds, 3.5% hits. Biochemical Sfp PPTase activity, qHTS. Potency, µM, usual class: inhibitors;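 further: the enzyme is Sfp with the accession as filed and its product quenches rhodamine fluorescence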
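Step 1, compound plus 15 nM Sfp-PPTase, 15 min, room temperature. Step 2, add rhodamine-CoA (5 uM) and BHQ-2-YbbR (12.5 uM). Step 3, read 525/598 nm fluorescence at 0 and 30 min.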
G9a inh: G9a (human) methyltransferase inhibition; AID 504332; Potency, µM (series often up to 102 µM), hits mostly inhibitors; G9a H3K9 monomethylation, AlphaScreen, 2 h; 350,000 compounds, 8.8% hits; Q96KQ7; further: nearly all actives have a fitted effect of over 75% in size
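Quantitative HTS format: methyltransferase activity on a biotin-tagged H3K9 peptide is measured by AlphaScreen, using a rabbit anti-monomethyl-H3K9 antibody with streptavidin donor and anti-IgG acceptor beads. Final levels are 20 nM enzyme, 500 nM peptide, 20 uM SAM; 2 h RT.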
Hits are given with their value; - = inactive; ? = inconclusive; . = no result shown; ! = not confirmed by another sample; [ ] = another dose, or the depositor's remark. Most compounds without a hit are left out; they make up all but 12% or so of the library. The call rests on the fitted dose curve; in most records, active means well fitted curve in the direction sought with a large enough effect; inconclusive means small, poorly fitted or top-dose-only effect, or another doubt; inactive means no such curve, though single readings can be large; an effect the other way counts as inactive or inconclusive.

SMILES | HP1b chromo inh | JMJD2A Tudor inh | PLK1 PBD block | BAZ2B inh | Sfp inh | G9a inh
CCOc1ccccc1N=C1SCCCN1C | - | 79µM | - | - | - | 5µM
O=Cc1cn(Cc2ccccc2[N+](=O)[O-])c2ccccc12 | - | ? | - | ? | - | ?
O=C(CF)NC(NC(=S)Nc1cccc([N+](=O)[O-])c1)C(Cl)(Cl)Cl (configuration not stated) | - | - | - | - | - | 35µM
c1cc(CN2CC3(CCNCC3)C2)ccn1 | . | . | . | . | - | -[12.7 µM]
C[C@@]12CCC(=O)C=C1C=C[C@H]1[C@H]3CC[C@](O)(CCC(=O)O)[C@]3(C)CC[C@@H]12 | . | . | . | . | - | -[21.5 µM]
O=C(NCc1ccccc1)Oc1cccc(Cl)c1 | - | - | 8.4µM | - | - | -
Oc1ccccc1/C=N/[n+]1ccccc1 | - | - | - | - | - | 56µM
CCCCN1C(=O)/C(=C/C=C/c2ccco2)C(=O)NC1=S | 35µM | 22µM | 1.1µM | 35µM | 28µM | 7.9µM
O=c1[nH]c(N2CCN(Cc3ccc4c(c3)OCO4)CC2)nc2c1CCC2 | - | - | - | - | - | -[12.7 µM]
CCOC(=O)c1c(C)n(COCCO)c2ccc(O)cc12 | - | - | - | - | - | -
Cc1ccccc1-n1c(O)c(/C=N/NC(=O)c2ccncc2)c(=O)[nH]c1=O | - | 89µM | - | ? | - | -
N#Cc1ccc(CN2CC[C@@]3(CCCNC3)C2)cc1 | . | . | . | . | - | -[12.7 µM]
Cn1cc([N+](=O)[O-])c(C(=O)Nc2ccc3c(C(F)(F)F)cc(=O)oc3c2)n1 | - | - | - | - | - | -
N[C@@H](Cn1cc(I)c(=O)[nH]c1=O)C(=O)O | . | . | . | . | ? | 35µM
CC(C)n1c(=O)c(C=Nc2cccc([N+](=O)[O-])c2)c(O)n(CCc2ccccc2)c1=O | - | ? | - | ? | - | 10µM
CN(C)c1ccc(CNC(=O)Cn2c(=O)oc3cc(S(=O)(=O)N4CCCCCC4)ccc32)cc1 | - | ? | . | 25µM | . | 11µM
COc1ccccc1CNCCc1ccc(F)cc1 | ? | 32µM | - | 50µM | - | -
O=C1c2ccccc2-c2c1nc1c([n+]2[O-])CCCC1 | - | - | - | - | - | ?
COP(=S)(OC)Oc1ccc(Sc2ccc(OP(=S)(OC)OC)cc2)cc1 | - | - | ? | . | 40µM | ?
N/C(=N\N=C/c1ccc(-c2ccc(O)c(C(=O)O)c2)o1)N[N+](=O)[O-] | 16µM | 11µM | 11µM | 25µM | 50µM | 25µM
Oc1ccccc1CN(CCc1ccccc1)Cc1ccccc1 | - | 45µM | - | ? | ? | -[0.501 µM]
CN(C)CCOc1ccc(/C(=C(/CCCl)c2ccccc2)c2ccccc2)cc1 | - | 25µM | - | . | - | ?
O=C1NC(=O)N(c2ccccc2)C(=O)/C1=C\c1ccc([N+](=O)[O-])o1 | . | . | . | 40µM | 18µM | 13µM
COc1cc(OC)c(OC)cc1CNCCc1ccc(OC)c(OC)c1 | ? | 3.2µM | - | ? | - | ?
[S]=[Sb][S][Sb]=[S] | . | . | . | . | - | -[12.7 µM]
SMILES | HP1b chromo inh | JMJD2A Tudor inh | PLK1 PBD block | BAZ2B inh | Sfp inh | G9a inh
COC(=O)c1ccccc1OP(=O)(c1cccc([N+](=O)[O-])c1)c1cccc([N+](=O)[O-])c1 | ? | - | - | ? | - | .
CCC(=O)Nc1cccc(-c2nnc(SCC(=O)NCc3ccco3)n2C)c1 | - | - | - | - | - | 50µM
O=[N+]([O-])c1ccc(NCc2ccccc2)c2nonc12 | - | - | 0.84µM | - | - | -
NC(Cn1ccc(=O)[nH]c1=O)C(=O)O (configuration not stated) | . | . | . | . | . | -[12.7 µM]
Cc1cc(/C=C2\C(=O)NC(=O)N(c3ccc(Cl)cc3)C2=O)c(C)n1C | - | - | - | - | - | .
CN1C2CC(OC(=O)C(CO)c3ccccc3)CC1C(O)C2 (configuration not stated) | . | . | . | . | - | -[2.33 µM]
NCC(CS(=O)(=O)O)c1ccc(Cl)cc1 (configuration not stated) | . | . | . | . | - | -
CCN(CC)c1ccc(N=Cc2c(O)n(-c3ccc(OC)cc3)c(=O)[nH]c2=O)cc1 | - | - | ? | - | ? | 50µM
Cc1cc(/C=C2/C(=O)NC(=O)N(C)C2=O)c(C)n1-c1ccccc1 | - | - | - | - | - | ?
COc1ccc(/C=C2/C(=O)NC(=O)N(c3ccc(C)c(C)c3)C2=O)cc1CN1C(=O)c2ccccc2C1=O | - | 50µM | 4.2µM | 50µM | 40µM | 11µM
CNC(C)[C@H](O)c1ccccc1 (some centres not stated) | . | . | . | . | - | -[2.33 µM]
CC(=O)O[C@@H]1[C@@H](O)C2OC3C=C(C)C(=O)[C@@H](O)[C@]3(CO)C1(C)C21CO1 (some centres not stated) | . | . | . | . | - | .
COc1ccc(CCNCc2ccccc2F)cc1 | - | 20µM | - | 45µM | - | -
Cc1c(F)c(F)c(COC(=O)C2C(/C=C(\Cl)C(F)(F)F)C2(C)C)c(F)c1F (configuration not stated) | . | . | . | . | - | .
CON(C)C(=O)Nc1ccc(Br)c(Cl)c1 | . | . | . | . | - | .
Brc1c(NC2=NCCN2)ccc2nccnc12 | . | . | . | - | - | 19µM!
Cc1onc(-c2ccccc2Cl)c1C(=O)OCC(=O)c1ccc2c(c1)OCCO2 | - | ? | ? | - | - | -
COc1cc2c(cc1OC)-c1c(OC)c(OC)c(OC)c3ccnc(c13)C2=O | - | ? | - | 28µM | - | ?
COc1ccccc1CNCCc1cccc(Cl)c1 | . | . | - | . | . | .
CN1C(=S)CN=C(c2ccccc2)c2cc(Cl)ccc21 | . | . | . | . | - | -[12.7 µM]
CCC1CCCCN1CC(=O)c1ccc(OC(F)F)cc1 (configuration not stated) | - | - | - | - | ? | 14µM
CCCc1nn(C)c2c1C(c1ccncc1)C(C#N)=C(N)O2 (configuration not stated) | - | - | ? | - | - | ?
Brc1ccccc1CNCCc1ccc2c(c1)OCO2 | ? | 3.2µM | - | ? | - | .
CN(C)C(=O)Nc1ccc(-n2nc(C(C)(C)C)oc2=O)c(Cl)c1 | . | . | . | . | - | .
CN1C(=O)C(=Cc2cc([N+](=O)[O-])ccc2N2CCCCC2)C(=O)N(C)C1=O | - | - | - | ? | - | -
Cc1cc(C)cc(-n2c(/C=C/c3cccc(F)c3)nc3ccccc3c2=O)c1 | - | - | . | - | . | -
CN1C(=O)NC(=O)/C(=C\c2ccc([N+](=O)[O-])o2)C1=O | 25µM | 16µM | 2.7µM | 35µM | 40µM | 13µM
ClC1=C(Cl)C(Cl)=C(Cl)C1=C/C=C/c1ccccc1 | 6.3µM | 5.6µM | - | 3.5µM | - | 3.2µM
CCC(C)C(=O)OC1C(O)C2C(CN3CC(C)CCC3[C@]2(C)O)C2C[C@]34O[C@@]5(O)C(OC(=O)C(C)(O)CC)CCC3(C)C5C(OC(C)=O)C(OC(C)=O)C4[C@@]21O (some centres not stated) | . | . | . | . | - | -[2.33 µM]

Compound activity as filed in PubChem BioAssay.
